{
  "source": "PubChem BioAssay",
  "data": [
    {"system": "Rat fibroblasts (CREF)", "assay": "inhibition of PEG-3 promoter-driven reporter – cell-based, HeLa, luciferase, CREF/GAPDH counter-screen panel, dose response (AID 624167)", "settings": "CREF/GAPDH counter-screens; run 2, dose range 1, at 100 µM (top of the series)", "units": {"inhibition": "%"}, "values": [
      {"smiles": "COc1ccc(/C=C2\\SC(=S)N(CCCC(=O)NNC(=O)c3ccccc3O)C2=O)cc1", "inhibition": 43.3},
      {"smiles": "Cc1ccc(/C=C2\\SC(=S)N(CCCC(=O)NNC(=O)c3ccccc3O)C2=O)cc1", "inhibition": 11},
      {"smiles": "O=C(Nc1ncc([N+](=O)[O-])s1)c1ccc2c(c1)OCO2", "inhibition": 91.7},
      {"smiles": "CN(C(=O)COC(=O)/C=C/c1cccc([N+](=O)[O-])c1)C1CCS(=O)(=O)C1", "note": "(stereo not given)", "inhibition": 36.6},
      {"smiles": "c1ccc(-c2nc(-c3ccccn3)no2)cc1", "inhibition": 98.3},
      {"smiles": "Cc1cc(S(=O)(=O)c2ccc(Cl)cc2)nc(S(=O)(=O)c2ccc(Cl)cc2)c1C#N", "inhibition": 98.8},
      {"smiles": "O=C(c1ccco1)N1CCN(C(c2ccccc2Cl)c2nnnn2Cc2cccs2)CC1", "note": "(stereo not given)", "inhibition": -17.6},
      {"smiles": "CC1=NOC(=O)/C1=C\\c1ccc(-c2ccccc2Br)o1", "inhibition": 53.8},
      {"smiles": "Cc1nc(C)c(C(=O)N/N=C/c2cc(Br)ccc2O)s1", "inhibition": 46.2},
      {"smiles": "COc1ccc(-n2c(O)c(/C=N/Nc3nc(C)cc(C)n3)c3ccccc3c2=O)cc1OC", "inhibition": 68.5},
      {"smiles": "CC(C)CC1C(=O)N(Cc2cn(Cc3ccco3)nn2)CCS(=O)(=O)N1Cc1ccc(-c2ccc(F)cc2)cc1", "note": "(stereo not given)", "inhibition": 100},
      {"smiles": "CCCCCCCn1c(=N)n(CC(=O)c2ccco2)c2ccccc21", "inhibition": 98},
      {"smiles": "Cc1nc(-c2ccc(NC(=O)c3ccco3)cc2)cs1", "inhibition": 95.8},
      {"smiles": "CC1CCN(c2ccc(-c3cccs3)nn2)CC1", "inhibition": 96.2},
      {"smiles": "O=C(O)c1cccc(COc2ccccc2Cl)c1", "inhibition": 72.1},
      {"smiles": "CC(=O)c1ccc(-c2cnc3c(NC=O)cc(-c4ccccc4Oc4ccccc4)cn23)cc1", "inhibition": 94.9},
      {"smiles": "O=C(Nc1nc2ccccc2[nH]1)c1ccccc1F", "inhibition": 99.2},
      {"smiles": "CN[C@H]1C[C@H]2c3[nH]c4ccc(-c5ccc(OC)cc5)cc4c3CCN2C(=O)[C@H]1[C@H](C)O", "inhibition": 99.6},
      {"smiles": "COc1ccc2c(c1)sc1nc(-c3ccccc3)cn12", "inhibition": 98.5},
      {"smiles": "COC1CC(C)C(OC)c2cc(O)cc(c2O)NC(=O)C(C)=CC=CC(C)C(OC(N)=O)C(C)=CC(C)C1OC", "note": "(stereo not given)", "inhibition": 98.6},
      {"smiles": "CCc1ccc(/C=C2\\SC(=S)N(CCCC(=O)NC3=NCCS3)C2=O)cc1", "inhibition": 7.65},
      {"smiles": "CC(=O)c1sc2c(c1OC(=O)c1ccc(Cl)cc1Cl)c(=O)n(-c1ccccc1)c(=S)n2-c1ccccc1", "inhibition": 61.6},
      {"smiles": "CCN(CC)S(=O)(=O)c1cccc(C(=O)N/N=C(\\C)c2ccc(O)cc2O)c1", "inhibition": 47.7},
      {"smiles": "O=C(COc1ccc2c(c1)CCC2)Nc1ccccn1", "inhibition": 94.5},
      {"smiles": "O=C(NCCc1ccccc1)c1ccc2c(c1)OCO2", "inhibition": 93.7},
      {"smiles": "N=c1n(CCN2CCCCC2)c2ccccc2n1CC(O)c1ccc(Cl)c(Cl)c1", "note": "(stereo not given)", "inhibition": 99.7},
      {"smiles": "CCOc1ccc(OCc2cccc(C(=O)O)c2)cc1", "inhibition": 97.5},
      {"smiles": "CN(C)c1ccc(/C=C/c2ccc3c4ccccc4ccc3[n+]2-c2ccccc2)cc1", "inhibition": 100},
      {"smiles": "O=C(COc1ccc(Cl)cc1Cl)Nc1ccccn1", "inhibition": 99.7},
      {"smiles": "Cc1ccc(C(=O)CN2C(=O)c3ccccc3S2(=O)=O)cc1", "inhibition": 87.5},
      {"smiles": "CCCS(=O)(=O)c1cnc(C2COc3ccccc3O2)nc1N", "note": "(stereo not given)", "inhibition": 87.6},
      {"smiles": "NS(=O)(=O)c1ccc(CCNc2nn3c(-c4ccc(F)c(Cl)c4)cnc3s2)cc1", "inhibition": 14.8},
      {"smiles": "CN(C)CC1CCC/C(=C\\c2ccc(OC(=O)c3ccc(Cl)cc3)cc2)C1=O", "note": "(stereo not given)", "inhibition": -21.7},
      {"smiles": "CN(C)S(=O)(=O)c1ccc(-c2csc(N/N=C/c3ccc(O)cc3)n2)cc1", "inhibition": 98.8},
      {"smiles": "Brc1ccc(N=Nc2ccc3ccccc3n2)cc1", "inhibition": 96.3},
      {"smiles": "CC(=O)NC(c1ccc(Cl)cc1Cl)c1ccc2cccnc2c1O", "note": "(stereo not given)", "inhibition": 0.461},
      {"smiles": "COc1cc(OC)c2cc(C(=O)N/N=C/c3ccccc3O)[nH]c2c1", "inhibition": 65.2},
      {"smiles": "CS(=O)(=O)c1ccc(-c2sc3ccccc3c2C#CCCO)cc1", "inhibition": 95.7},
      {"smiles": "Nc1ccc(-c2nc3ccc(C(=O)O)cc3s2)cc1", "inhibition": 90.5},
      {"smiles": "COc1ccc(S(=O)(=O)/N=C2\\C=C(Nc3ccc(O)cc3)C(=O)c3ccccc32)cc1", "inhibition": 97.4}
    ]}
  ]
}
